Source: PubChem BioAssay (several laboratories)
Shown are actives, neighbours in structure and some others; about 5.6% of the full set was active somewhere.
Cardio protect: cardioprotection against H2O2-induced cell death, primary screen, uHTS, H9c2 cells, ATPLite luminescence; protection from H2O2 cell death, % at 20 µM; H9c2 cardiomyocytes, H2O2 injury protection, 2 h; 0.63% of 360,000 active;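 active = compounds giving at least 50% protection of heart cells from peroxide-induced death in the single-dose screen, raw or plate-pattern-corrected value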
PfG6PD inh: PfG6PD enzyme inhibitors, primary screen, biochemical, fluorescence intensity, uHTS. PfGluPho enzyme, NADPH resazurin-diaphorase fluorescence. inhibition, % at 20 µM. 0.78% of 350,000 active;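 active = inhibition reaching at least a set limit at 20 µM in the primary screen, cut at about 59% in these data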
PHOSPHO1 inh: PubChem AID 1565; Phosphoethanolamine/phosphocholine phosphatase (Homo sapiens), Q8TCT1; inhibition, % at 13.3 µM; recombinant PHOSPHO1, absorbance phosphatase assay; 1.1% of 290,000 active; in the data active = inhibition above about 60%
Target sequence (Q8TCT1 whole entry, looked up): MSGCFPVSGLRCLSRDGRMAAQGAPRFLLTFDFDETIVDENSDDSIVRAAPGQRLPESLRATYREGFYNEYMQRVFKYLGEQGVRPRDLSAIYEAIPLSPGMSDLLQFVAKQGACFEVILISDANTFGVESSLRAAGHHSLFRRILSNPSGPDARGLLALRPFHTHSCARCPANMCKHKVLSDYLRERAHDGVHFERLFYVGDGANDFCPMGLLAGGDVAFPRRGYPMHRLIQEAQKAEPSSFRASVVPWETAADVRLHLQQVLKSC
PfM18AAP inh: PfM18AAP inhibitors, malaria aminopeptidase, primary screen, biochemical, QFRET, recombinant enzyme; inhibition, % at 7.35 µM; H-Glu-NHMec fluorogenic cleavage; M18 aspartyl aminopeptidase (Plasmodium falciparum 3D7); 1.2% of 290,000 active;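 active = inhibition above the campaign mean inhibition over all tested compounds plus 3 SD, cut at about 28% in these data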
ALR inh: inhibitors of human ALR sulfhydryl oxidase, primary screen, biochemical, H2O2 detection, HRP-luminol luminescence, single point; FAD-linked sulfhydryl oxidase ALR (Homo sapiens), P55789; purified ALR, DTT oxidation; inhibition, % (no concentration beside the values); 3.8% of 290,000 active; AID 485317, 2010;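 active = mean replicate inhibition above about 79%, with every replicate also reaching it, limit read from the data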
Target sequence (P55789 whole entry, looked up): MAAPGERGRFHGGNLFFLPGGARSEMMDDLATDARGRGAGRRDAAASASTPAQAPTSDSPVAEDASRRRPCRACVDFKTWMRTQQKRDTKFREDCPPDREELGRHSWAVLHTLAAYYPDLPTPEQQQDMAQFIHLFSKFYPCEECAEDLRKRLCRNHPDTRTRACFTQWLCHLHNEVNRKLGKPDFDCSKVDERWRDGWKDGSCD
PfG6PD confirm: PfG6PD inhibitors, hit retest, confirmation, biochemical, fluorescence intensity, single concentration | 34% of 2,400 active | inhibition, % at 20 µM | shares compounds with PfG6PD inh | recombinant PfGluPho, NADPH-diaphorase-resazurin fluorescence;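 active = inhibition of at least 50% at 20 µM in any single replicate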
Diaphorase 10uM: diaphorase inhibitors and chemical oxidizers, confirmation, counter-screen for P. falciparum G6PD inhibitor project, biochemical, fluorescence intensity, 10 µM NADPH | diaphorase-coupled resazurin reduction, NADPH 10 uM | 39% of 820 active | inhibition, % at 20 µM | AID 504862, 2011 | shares compounds with PfG6PD inh;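 active = average inhibition reaching 50% or more with the compound at 20 µM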;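 also: resorufin red fluorescence formed as diaphorase reduces resazurin using NADPH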
Diaphorase 30uM: diaphorase inhibitors and chemical oxidizers, confirmation, counter-screen for P. falciparum G6PD inhibitor project, biochemical, fluorescence intensity, 30 µM NADPH; Diaphorase/resazurin coupled assay, resorufin fluorescence; shares compounds with PfG6PD inh; AID 504863, 2011; inhibition, % at 20 µM; 29% of 820 active;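 active = inhibition averaging 50% or more, tested at 20 µM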
Of the large screens only hits and unclear results are named; the others gave an inactive call (follow-up assays come after a bar, where shown).

O=C1NC(=O)C(Cc2ccccc2)(c2ccccc2)N1 (stereo not given)	none (no result: PHOSPHO1 inh, PfM18AAP inh, ALR inh)
CCOc1ccc(Cc2c(C)[nH]c3ccc(C(=O)O)cc3c2=S)cc1	none
COc1ccc(S(=O)(=O)Nc2c(C(=O)O)[nH]c3ccccc23)c(OC)c1	ALR inh inconclusive
O=C(CCNC(=O)c1ccco1)NCc1ccc(C(=O)O)cc1	none (no result: PHOSPHO1 inh, PfM18AAP inh)
Nc1ccc2nc(-c3ccccc3)c(-c3ccccc3)nc2c1	PfG6PD inh 78.9 | PfG6PD confirm inactive
Cc1c(C(=O)NCc2cccnc2)sc2nc(-c3ccc(F)cc3)cn12	none
O=C(Nc1sc2c(c1C(=O)O)CCC2)c1ccccc1	PfG6PD inh 62 (no result: ALR inh) | PfG6PD confirm inactive
O=C(Nc1cccc(OC(F)(F)F)c1)[C@@H]1O[C@H](CO)[C@H](O)[C@H](O)[C@H]1O	none (no result: PfG6PD inh, PHOSPHO1 inh, PfM18AAP inh, ALR inh)
COc1ccc(/C=C/c2nc3ccccc3n2Cc2ccc(OC)c(OC)c2)cc1	PfG6PD inh 65.5 | PfG6PD confirm 48.6 | Diaphorase 10uM inactive | Diaphorase 30uM inactive
O=C(O)CCC(=O)OCCN(Cc1ccc(Oc2ccc([N+](=O)[O-])cc2)cc1)C(=O)C(Cl)Cl	none (no result: PHOSPHO1 inh, PfM18AAP inh, ALR inh)
CC(=O)NCCc1nc2cc(NC(=O)COc3cccc(C)c3)ccc2n1C	none
CC(=O)Nc1ccc(S(=O)(=O)/N=C2\C(=O)c3ccccc3C([O-])=C2n2cc[n+](-c3ccccn3)c2)cc1	PfG6PD inh 69.4 | PfG6PD confirm 56.4 | Diaphorase 10uM inactive | Diaphorase 30uM inactive
COc1cccc(C2(c3cccc(OC)c3)CC2C(=O)Nc2ccccc2Cl)c1 (stereo not given)	PfG6PD inh 88 | PfG6PD confirm inactive
O=C(Nc1sc2c(c1C(=O)O)CCCCC2)c1ccccc1	PfG6PD inh 80 | PfG6PD confirm inactive
CCN(CC)C(=O)CSc1nc2c(sc(=S)n2-c2ccccc2)c(=O)n1-c1ccccc1OC	none (no result: ALR inh)
O=C(N/N=C/c1cccc(Oc2ccc([N+](=O)[O-])cc2[N+](=O)[O-])c1)c1cncc(Br)c1	PfG6PD inh 98.2 | PfG6PD confirm 69.2 | Diaphorase 10uM 69.4 | Diaphorase 30uM 58.2
Cn1nc([N+](=O)[O-])c2c(-c3nc4ccccc4s3)c(N)n(C3CCCCC3)c2c1=O	PfG6PD inh 77.1 | PfG6PD confirm inactive
COc1ccccc1NC(=S)NNC(=O)c1ccccc1	ALR inh inconclusive (no result: PHOSPHO1 inh)
COC(=O)CCC(=O)OC1(C)C(=O)C2=CN(CC3CC3)C(c3ccc(OC)cc3)=CC2=C(Br)C1=O (stereo not given)	PfG6PD inh 75.5 (no result: PfM18AAP inh, ALR inh) | PfG6PD confirm inactive
O=C(O)c1ccc(-n2c(-c3cc(-c4ccco4)[nH]n3)n[nH]c2=S)cc1	PfG6PD inh 59.1, ALR inh 95.5 | PfG6PD confirm 55.8 | Diaphorase 10uM inactive | Diaphorase 30uM inactive
O=C(NC1=NCCS1)c1ccc(C(F)(F)F)cc1	none
CC(C)c1nnc(NC(=O)c2cc3ccccc3o2)s1	PfG6PD inh 66 | PfG6PD confirm 54 | Diaphorase 10uM inactive | Diaphorase 30uM inactive
Cc1ccc(C)c(CSC2=NCCN2C(=O)Cc2ccc([N+](=O)[O-])cc2)c1	none
O=C1C(Cl)=C(NC(=O)c2ccccc2)C(=O)C(Cl)=C1NC(=O)c1ccccc1	PfG6PD inh 113.8 (no result: ALR inh) | PfG6PD confirm 109.9 | Diaphorase 10uM 86.2 | Diaphorase 30uM 61.4
COc1cccc(C2(c3cccc(OC)c3)CC2C(=O)Nc2ccc(F)cc2)c1 (stereo not given)	PfG6PD inh 115 | PfG6PD confirm 57 | Diaphorase 10uM 56 | Diaphorase 30uM inactive
COc1cccc(Nc2cc(C)c3ccccc3n2)c1	PfG6PD inh 60.7 | PfG6PD confirm inactive
Cc1cc(C(=O)Nc2ccc(Cl)cc2)c(C)n1-c1ccccc1	PfG6PD inh 98 | PfG6PD confirm inactive
Nc1nonc1-n1nnc(C(=O)N/N=C/c2cccc(Cl)c2)c1-c1ccc2c(c1)OCO2	PfG6PD inh 119.1 | PfG6PD confirm 98.7 | Diaphorase 10uM 86.9 | Diaphorase 30uM 66.5
Cc1ccc(N=C2CSC(=O)N2)cc1	none
O=S(=O)(c1ccc2c(c1)CCCC2)N1CCNCC1	none (no result: PHOSPHO1 inh, PfM18AAP inh, ALR inh)
Cc1cc(OCC(=O)OCC(=O)c2ccc[nH]2)ccc1Cl	none (no result: PHOSPHO1 inh, PfM18AAP inh, ALR inh)
COc1cc(/C=C2\SC(c3ccccc3)=NC2=O)cc(Cl)c1O	PfG6PD inh 61.2 (no result: ALR inh) | PfG6PD confirm inactive
CCOc1cccc(CN2CCC(Oc3ccc(C(=O)NCc4ccccn4)cc3)CC2)c1	none
COc1cc(Cl)c(C)cc1NC(=O)CSCC#N	none
COc1ccc(/C=N/Nc2cc(C)nc3c(C)cccc23)cc1	PfG6PD inh 76 | PfG6PD confirm inactive
O=C(Nc1ccccc1N1CCCC1)c1ccc(Cl)cc1Cl	none
COc1ccccc1CNC(=O)CN(C)CC(=O)Nc1ccc(F)c(F)c1F	none (no result: PHOSPHO1 inh, PfM18AAP inh)
CCC(=O)N1CCN(c2ccc(NC(=O)c3cc4ccccc4o3)cc2Cl)CC1	Cardio protect 53, PfG6PD inh 118 | PfG6PD confirm 84 | Diaphorase 10uM 72 | Diaphorase 30uM 61
NC(=O)CN1C(=O)/C(=c2\sc3nc(=O)c(Cc4ccccc4)nn3c2=O)c2ccccc21	PfG6PD inh 62.6 | PfG6PD confirm inactive
COc1ccc2c(C)cc(SCC(=O)Nc3nsc(-c4ccc(C)cc4)n3)nc2c1	none
CN1C(=O)CC(N2CCN(C(c3ccccc3)c3ccccc3)CC2)C1=O (stereo not given)	none
C=CCc1c(C)[nH]c(=S)c(C#N)c1C	PfG6PD inh 72.5, PHOSPHO1 inh 82.7 | PfG6PD confirm 56.2 | Diaphorase 10uM inactive | Diaphorase 30uM inactive
CN(C)S(=O)(=O)c1cccc(NC(=S)Nc2cc(Cl)cc(Cl)c2)c1	none (no result: ALR inh)
CCc1cc[n+](C2=C([O-])c3ccccc3C(=O)/C2=N\S(=O)(=O)c2cccs2)cc1	PfG6PD inh 95 | PfG6PD confirm 72 | Diaphorase 10uM 66 | Diaphorase 30uM 75
CC1=C/C(=N\OS(=O)(=O)c2ccccc2)C(C)=CC1=O	PfG6PD inh 111, ALR inh 99 | PfG6PD confirm 105 | Diaphorase 10uM 98 | Diaphorase 30uM 103
COc1ccc(-c2nn(-c3ccccc3)cc2CO)cc1	none
Cc1ccc(-c2c(C(=O)N/N=C/c3sccc3C)nnn2-c2nonc2N)cc1	PfG6PD inh 87.6 | PfG6PD confirm inactive
COc1cc(-c2cc(OC)c(O)c(OC)c2)cc(OC)c1O	PfG6PD inh 100 (no result: PHOSPHO1 inh, PfM18AAP inh, ALR inh) | PfG6PD confirm 72 | Diaphorase 10uM inactive | Diaphorase 30uM inactive
Cc1ccc(-c2nnc(COC(=O)c3cccs3)o2)cc1	none (no result: PHOSPHO1 inh)
